The results in this text go back to PubChem BioAssay (NCI).

Common to all, as to experiment: NCI-60 one-dose screen, 48 h (100 = growth as untreated, 0 = no growth, -100 = all killed)
Settings in all cases: 10 µM unless noted

For assay [1], the system named is NCI-H23 lung.
Assay [2] relates to NCI-H226 lung.
The subject of assay [3] is NCI-H322M lung.
Assay [4] concerns HOP-62 NSCLC.
In assay [5] the test system is NCI-H460 lung.
In assay [6] the test system is HOP-92 NSCLC.
Assay [7] concerns NCI-H522 lung.
Assay [8] deals with A549/ATCC NSCLC.
For assay [9], the system named is 786-0 renal.
In assay [10] the test system is COLO 205 colon.

The panel holds about 83,000 compounds, 20% with a hit somewhere; the sample as a whole holds those more often.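 Cell lines were cultured in 96-well plates, exposed to a single compound concentration, and assessed for percent growth 48 hours later.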 Values without a mark were called inactive. The source made the active and inactive calls. How the source made its calls: active means growth percent below 10; inactive means the rest.

Take `Cc1ccc(CNc2ccc(Cl)cc2NCc2ccc(C)c(O)c2)cc1O`: the growth in [1] is 3.7% (active); in [2], 85.7%; in assay [3], 17.6%; in assay [4] it was 40.5%; in [5], 2.22% (active); in assay [6], -11% (active). The growth in assay [7] is 12.5%; in [8] it was 21%; in assay [9] it was 23%.

For the molecule `CCC(C)N(c1ccc(Cl)cc1)c1nc(-c2ccc(Br)cc2)cs1` (stereo unspecified), the growth was 88.6% in assay [1]; 93.1% in assay [2]; 91.4% in assay [3]; 90.9% in [4]; 98% in assay [5]; 94.4% in assay [6]. The figures for the growth in assay [7], in [8] and in assay [9] were 89.2%, 95.6% and 96%, respectively.

With `CCOC(=O)c1c(NC(=O)c2ccc(C(C)C)cc2)sc2c(CN(C)C)c(O)ccc12`, the growth in assay [1] was 82.2%; in assay [2], 85.2%; in assay [3] it was 79.2%; in assay [4], 89.9%; in [5] it was 6.2% (active); in assay [6] it was 69.5%. The growth was 97.2% in assay [7], 77% in [8], -50.5% (active) in [9] and -24.5% (active) in assay [10].

Consider `COC1=CC(c2ccc[nH]2)=N/C1=C\c1[nH]c(C)c(C(=O)OCc2ccccc2)c1C`, for which the growth in assay [1] was -15.7% (active); in [2], -25.2% (active); in assay [3] it was -11% (active); in assay [4], -43.2% (active); in assay [5], -11.8% (active); in [6] it was -26.3% (active). In addition, the results for the growth in [7], in [8] and in assay [9] were -59.6% (active), -26.8% (active) and -49.2% (active), respectively.

For `O=C(/C=C/c1cn(-c2ccccc2)nc1-c1ccc([N+](=O)[O-])cc1)c1ccc(Cl)cc1`, the growth was 48.4% in [1]; 39% in assay [2]; 75.1% in [3]; 24.5% in assay [4]; 29.1% in [5]; 58.5% in assay [6]. Also, the growth in [7] was 23.3%; in [8], 61.8%; in [9] it was -92.5% (active).

In the case of `CCCCC[C@@H]1Cc2cc(O)c(C(=O)O)c3c2[C@H](C[C@]2(OC[C@@H](CC(=O)[C@@](C)(CC)C(=O)OC)[C@@H]2C)O3)O1`, the growth was 112% in assay [1]; 92.1% in assay [2]; 105% in assay [3]; 117% in [4]; 109% in [5]; 113% in assay [6]. For the same molecule, the growth is 117% in assay [7], 107% in assay [8] and 108% in assay [9].

Take `CCC(=C(c1ccc(OCCN2CCCC2)cc1)c1ccc(OCCN2CCCC2)cc1)c1ccc(Cl)cc1`: the growth in assay [1] was 77.1%; in [2], 105%; in assay [3], 20%; in assay [4] it was 60.2%; in [5] it was -86.9% (active); in assay [6], 38.7%. The results for the growth in assay [7], in assay [8] and in assay [9] were 23.5%, -28% (active) and -94.2% (active), respectively.

Turning to `C=CC(=O)NCc1ccc(Nc2nccc(-c3ccc(N4CCCC4)c(C#N)c3)n2)cc1`, the growth is 49.7% in assay [1]; 39.9% in [2]; 41% in assay [3]; 17.1% in assay [4]; 23.3% in assay [5]; 36.8% in assay [6]. Moreover, the growth is 19.2% in assay [7], 19.2% in assay [8] and 17.6% in assay [9].

On to `CNc1nc(S(=O)c2ccc(C#N)cc2)nc2ccccc12` (stereo unspecified), for which the growth in assay [1] was 78.4%; in assay [2] it was 81.1%; in assay [3], 99.6%; in assay [4], 98.5%; in assay [5], 85.2%; in assay [6], 75%. For the same molecule, the growth in assay [7] was 50.3%; in [8], 90.1%; in assay [9], 97.5%.

As for `O=C(Nn1c2c(sc1=NCc1ccccc1)C(=O)c1ccccc1C2=O)c1cc2ccc1CCc1ccc(cc1)CC2`, the growth was 32% in assay [1]; 66.3% in [2]; 106% in assay [3]; 77.5% in assay [4]; 74.9% in assay [5]; 127% in assay [6]. Also, the results for the growth in assay [7], in [8] and in [9] were 52.9%, 80% and 82.7%, respectively.

With `Fc1ccc(Nc2nc3nonc3nc2Nc2ccc(I)cc2)cc1`, the growth in [1] was -19.5% (active); in [2] it was -17.5% (active); in [3], 1.66% (active); in [4], -23.7% (active); in [5], 2.95% (active); in assay [6], -25.9% (active). Also, the growth is -20.2% (active) in assay [7], 2.73% (active) in assay [8], -11.1% (active) in assay [9] and -64.4% (active) in [10].

As for `Cc1cc(Cl)ccc1NC(=O)c1cc2ccccc2cc1O`, the growth in assay [1] is 7.5% (active); in [2], 33.5%; in [3] it was -1.74% (active); in assay [4], 33.9%; in assay [5] it was 2.76% (active); in assay [6] it was -12.1% (active). Also, the growth in [7] was -8.43% (active); in assay [8], 20.8%; in assay [9], 28.4%; in [10], 99.8%.

`O=C(c1cc2ccccc2o1)c1nn(-c2ccccc2)/c(=N/N=Cc2cn(-c3ccccc3)nc2-c2cc3ccccc3oc2=O)s1`: the growth was 99.4% in [1]; 99.4% in assay [2]; 92% in assay [3]; 97.6% in [4]; 106% in assay [5]; 73.2% in assay [6]. Moreover, the growth is 88% in assay [7], 106% in [8], 103% in [9] and 117% in [10].

As for `COc1ccc2c3c([nH]c2c1)C(=O)c1nc(C)ccc1C3=O`, the growth was 3.17% (active) in [1]; 66.1% in [2]; 43.4% in assay [3]; 46.6% in [4]; -34.9% (active) in assay [5]; 86% in [6]. Further, the growth in [7] is 56%; in [8], -11.9% (active); in assay [9], 79.7%; in [10], 63.2%.
